Assay results from ChEMBL document CHEMBL3433997, “St. Jude Leishmania screening dataset” (2016).

biological target: Glucose transporter (Leishmania mexicana) (UniProt O61059); experiment: ST_JUDE_LEISH: Cytotoxicity at 2uM final concentration against transgenic Leishmania Mexicana promastigotes LmGT2 that are glucose transport deficient and complemented with the L. Mexicana glucose transporter 2. Activity is measured by DNA content using SYBR green in vitro; assay type: functional

Row | Structure (SMILES) | inhibition [%]
1 | CC1(CCc2ccccc2)N=C(N)N=C(N)C1c1ccc(Cl)c(Cl)c1 (stereo not given) | 8.62
2 | CC(C)Oc1ccc2c(c1)OC(c1ccccc1)(C(F)(F)F)NC2=O (stereo not given) | 7.18
3 | COc1ccc(Nc2nccc(NCCNC(=O)Nc3cc(C)ccc3C)n2)cc1 | 1.38
4 | COc1ccc(C(=O)C2CCN(CCCCNC(=O)c3ccc(NC(=O)c4cc(Cl)cc(Cl)c4)cc3)CC2)cc1 | 2.05
5 | Cc1noc(-c2ccccc2)c1NC(=O)NC1CCN(CCCCCNC(=O)/C=C/c2ccc(Cl)c(Cl)c2)CC1 | 3.4
6 | Fc1ccc2[nH]c(-c3ccc(-c4ccc(CNCc5ccccc5)cc4)cc3)nc2c1 | 6.7
7 | Cc1cccc2nc(-c3cccc(-c4cccc(NC(=O)NC5CC5c5ccccc5)c4)c3)[nH]c12 (stereo not given) | 5.21
8 | CCCCOc1c(CNCCCCCCNCc2ccc3ccccc3c2OCCCC)ccc2ccccc12 | 85.2
9 | Cc1cc(Cl)ccc1NC(=O)Nc1ccc2nccc(N3CCN(C)CC3)c2c1 | 5.6
10 | O=C(C1CC1)N1c2ccccc2CCc2ccccc21 | -0.64
11 | COc1cc2nc(N3CCC(CNC(=O)c4ccc(-c5ccc(C#N)cc5C)cc4)CC3)nc(N)c2cc1OC | 0.49
12 | CC(C)(C)C(=O)Nc1ccccc1Oc1ccc(Cl)cc1 | 5.27
13 | Cc1cc(N2CCN(C3CCCCC3)CC2)nc2cccc(O)c12 | 0.33
14 | CC1C(c2cccc(Cl)c2)OCC(C)(C)N1C(=O)CCN1CCCCC1 (stereo not given) | -1.56
15 | CCN(CC)CCN(CCN(CC)CC)c1ccc2c(c1)Sc1c(Cl)ccc(Cl)c1S2 | 3.91
16 | Fc1ccc2[nH]c(-c3cccc(-c4cccc(CNCCc5ccncc5)c4)c3)nc2c1 | 12.9
17 | O=C(Nc1cccc(-c2ccc(-c3nc4ccccc4[nH]3)cc2)c1)c1csnn1 | 0.69
18 | COc1ccc(Cl)cc1N1CCN(CCCNC(=O)c2ccc(-c3nc4cc(Cl)c(C)cc4[nH]3)s2)CC1 | 1.42
19 | CC(C)(C)c1ccc(NC(=O)N[C@@H]2CCN(c3ccnc4ccccc34)C2)cc1 | 0.79
20 | CCN(CC)CCN(Cc1ccc(-c2ccc(C(F)(F)F)cc2)cc1)C(=O)Cn1c(CCc2cccc(F)c2F)nc(=O)c2cc(C)ccc21 | 7.16

Row | Structure (SMILES) | inhibition [%]
21 | Cc1cccc2nc(-c3ccc(-c4cccc(NC(=O)c5cncn5C)c4)s3)[nH]c12 | -2.47
22 | Cc1ccc(C(=O)Nc2ccc(F)cc2)cc1-c1nc(NC2CC(C)(C)NC(C)(C)C2)nc2c1ccc(=O)n2-c1c(F)cccc1F | 2.81
23 | COc1ccc(-c2cccc(NC(=O)c3ccc(C#N)cc3)c2)cc1CN1CCCC1 | 2.91
24 | Cc1cccc2nc(-c3cccc(-c4cccc(NC(=O)c5cn(C)c(=O)n5C)c4)c3)[nH]c12 | -0.64
25 | Cc1ccc(-c2cc(C(=O)Nc3ccc(S(=O)(=O)N4CCCC(C)C4)cc3)[nH]n2)c(O)c1 (stereo not given) | -1.01
26 | CCN(C)C(=O)n1ncc2c3c(N)nc(N)nc3ccc21 | 2.18
27 | CC(C)c1cccc(OCC2CCN(c3ncc(C(=O)Nc4ccccc4)cc3Cl)CC2)c1 | -2.66
28 | CC(Oc1ccc(Cl)cc1Cl)c1nc(-c2ccc(NC(=O)c3ccco3)cc2)no1 (stereo not given) | -0.2
29 | COc1cc(CCNc2nc(NCc3cccc4ccccc34)nc(N3CCC(N)CC3)n2)ccc1O | 2.74
30 | N#Cc1ccc(NC(=O)c2ccc(Cc3ccc4c(c3)CCN(C3CCC3)CC4)cn2)cc1 | 10.4
31 | Cn1cnc(CCNC(=O)c2ccc(-c3cccc(-c4nc5cc(C(F)(F)F)ccc5[nH]4)c3)cc2)c1 | 5.89
32 | CCc1cc2c3c(N)nc(N)nc3ccc2n1CC | 39.4
33 | CCCCCOc1ccc(C(O)C(CN2CCCCC2)c2ccccc2)cc1 (stereo not given) | 5.39
34 | COc1ccc2nccc(NC(=O)C3(O)CCC(NCc4ccc5c(c4)NCCS5)CC3)c2n1 (stereo not given) | 7.11
35 | Nc1ccc2nc(C=Cc3ccccc3)[nH]c2c1 | 3.06
36 | CC(C)CCN1CCC(Oc2ccc(NC(=O)c3cccs3)cc2Cl)CC1 | 3.68
37 | Cc1cnccc1/C=C/c1cccc(OCCN2CCc3ccc(S(C)(=O)=O)cc3CC2)c1 | 1.68
38 | Cc1cc(=O)c2cc(Oc3ccc(OC(F)(F)F)cc3)ccc2[nH]1 | -1.19
39 | COc1ccc2c(c1)OC(C)(C)CC2=NOS(=O)(=O)c1ccc(C)cc1 | 2
40 | CCOc1ccccc1C1C(C(=O)C(C)(C)C)N2c3ccc(Br)cc3C=CC2C12C(=O)c1ccccc1C2=O (stereo not given) | 57.1
